Screening data (PubChem BioAssay)
Hits are enriched below; roughly 3.8% of the tested compounds scored in any of these assays.
TrxR1 substrate: is turned over as a substrate by rat TrxR1; O89049; purified TrxR1 substrate turnover, NADPH consumption readout; Potency, µM (titrated, usually from 114 µM), inactives show at the highest dose activity change, negative = substrate turnover; 390,000 compounds, 0.01% hits; also: potency is read from the fitted curve at half-maximal effect; % is scaled to controls: 0 for no effect and ±100 for the full control effect; nearly all actives have a fitted effect of over 50% in size
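Rat TrxR1, dispensed at 90 nM, was prereduced with 400 uM NADPH (final) for 5 min at ~22 deg C, then incubated with compound 15 min before 400 uM selenite. A first-read NADPH fluorescence drop versus no-compound background flagged substrates.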
Sfp inh: Sfp phosphopantetheinyl transferase inhibition | Biochemical Sfp PPTase activity, qHTS | Potency, µM, for inactives: largest response in the series, negative = inhibition, most hits filed as inhibitors | 310,000 compounds, 3.5% hits | AID 1490;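 also: the enzyme is Sfp with the accession as filed and its product quenches rhodamine fluorescence; potency is read from the fitted curve at half-maximal effect; 0% = enzyme reaction without inhibitor and -100% = no enzyme wells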
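Sfp 15 nM + cpd, 15 min RT; start w/ rhodamine-CoA 5 uM, BHQ-2-YbbR 12.5 uM (final); 50 mM Hepes pH 7.6, 10 mM MgCl2, 0.01% NP-40, 0.01% BSA; read 525/598 nm at 0 and 30 min.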
GLS inhibitor: blocks human kidney-isoform glutaminase activity; O94925; GLS enzymatic activity, qHTS titration; Potency, µM (titrated, usually from 45.5 µM), for inactives: at the top dose activity change, negative = inhibition, usual class: inhibitors; 410,000 compounds, 0.21% hits; AID 624170; also: potency is read from the fitted curve at half-maximal effect; % is scaled to controls: 0 for no effect and ±100 for the full control effect
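hKGA; 45 mM KH2PO4 pH 8.2 + 0.02% Tween-20; cpd via pin tool; 1 mM Gln soln; GluOx/HRP/Amplex Red; RT 30 min; fluor. t0 & final.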
VDR inh: inhibitors of human vitamin D receptor; P11473; VDR-SRC2-3 peptide fluorescence polarization, 2 h; Potency, µM, for the others: max response, negative = inhibition, usual class: inhibitors; 400,000 compounds, 0.93% hits; AID 504847; also: potency is read from the fitted curve at half-maximal effect; % is scaled to controls: 0 for no effect and ±100 for the full control effect
Target sequence (P11473 whole entry, looked up): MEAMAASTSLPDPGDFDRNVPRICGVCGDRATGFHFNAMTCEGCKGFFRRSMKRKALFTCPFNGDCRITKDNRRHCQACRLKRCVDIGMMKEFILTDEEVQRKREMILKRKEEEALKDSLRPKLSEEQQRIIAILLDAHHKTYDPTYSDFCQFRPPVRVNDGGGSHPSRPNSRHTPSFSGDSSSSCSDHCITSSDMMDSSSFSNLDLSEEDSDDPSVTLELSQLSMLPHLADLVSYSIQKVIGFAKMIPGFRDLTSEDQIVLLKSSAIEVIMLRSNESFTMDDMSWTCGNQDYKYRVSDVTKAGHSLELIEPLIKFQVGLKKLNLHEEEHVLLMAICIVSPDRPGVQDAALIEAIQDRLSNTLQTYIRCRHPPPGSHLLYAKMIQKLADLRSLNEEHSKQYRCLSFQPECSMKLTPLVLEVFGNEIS
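Reagent solutions, kept cold and dark, are dispensed first; compounds are then pinned in at 23 nl, plates briefly spun, and incubated 2 h at ambient temperature. Inhibition of VDR–SRC2-3 peptide binding is read by fluorescence polarization.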
TrxR1 inh: blocks rat thioredoxin reductase 1. Potency, µM (top dose mostly 114 µM), without a hit: at the top dose activity change, negative = inhibition, actives largely listed as inhibitors. 390,000 compounds, 1% hits. recombinant rTrxR1, NADPH fluorescence consumption, selenite substrate. O89049. AID 588453; also: potency is read from the fitted curve at half-maximal effect; % is scaled to controls: 0 for no effect and ±100 for the full control effect; nearly all actives have a fitted effect of over 65% in size
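Rat TrxR1 (90 nM in the dispensed reagent) was pre-reduced with 400 uM NADPH for 5 min at room temperature, then incubated with compound for 15 min. After 400 uM selenite was added, NADPH fluorescence (Ex 340/Em 450 nm) was followed for 8 min.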
GCN5L2 inh-1: blocks human GCN5L2 histone acetyltransferase. Q92830. GCN5L2 HAT assay, ThioGlo1 CoA-SH fluorescence. Potency, µM (series often up to 58.9 µM), for the others: at the top dose activity change, negative = inhibition, most hits filed as inhibitors. 390,000 compounds, 0.21% hits; also: potency is read from the fitted curve at half-maximal effect; % is scaled to controls: 0 for no effect and ±100 for the full control effect
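qHTS, 1536-well. 20nM enzyme, pH 7.5 HEPES/EDTA/Tween-20 buffer; 15 min compound preinc., RT. Start: 75uM H3(1-25), 70uM AcCoA, 50uM ThioGlo1. Read Ex340/Em540 at t=0 (autofluorescence flag) and t=20 min.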
GCN5L2 inh-2: confirmation of human GCN5L2 histone acetyltransferase inhibitors; shares compounds with GCN5L2 inh-1; GCN5L2 HAT, ThioGlo1 CoA fluorescence, 20 min; Potency, µM, usual class: inhibitors; 140 compounds, 70% hits; AID 588347
* hit, by the source's call; u = inconclusive; x = not tested or not shown; [ ] = another dose, or the depositor's remark. Calls follow the shape of the dose curve; as a rule, active = well fitted curve in the direction sought with a large enough effect; inconclusive = small, poorly fitted or top-dose-only effect, or another doubt; inactive = no such curve, though single readings can be large; an effect the other way counts as inactive or inconclusive.

SMILES	TrxR1 substrate	Sfp inh	GLS inhibitor	VDR inh	TrxR1 inh	GCN5L2 inh-1	GCN5L2 inh-2
CC1=NN(c2cccc(C(=O)O)c2)C(=O)/C1=C\C=C\c1ccco1	-7%	-23%	92%	u	u	u	u
Cc1oc(-c2cccc(Cl)c2)nc1CS(=O)(=O)CC(=O)NCc1ccccc1Cl	-2%	x	8%	15%	-24%	0%	x
CCCCn1c(N)c(-c2nc3ccccc3o2)c2c([N+](=O)[O-])nn(C)c(=O)c21	10%	5%	u	4%	16%[57.1 µM]	-17%	x
CCN(CC)Cc1c(O)ccc2c(=O)c(Oc3ccccc3OC)coc12	53%[57.1 µM]	11%	-8%	17%	6%[11.4 µM]	u	u
CCN(CC(=O)Nc1c(F)cccc1F)C(=O)/C=C/c1ccc2ccccc2n1	-1%	x	10µM*	-6%	-15%	u	23*
CSc1ccc(/C=N/Nc2cccc(C(=O)O)c2)cc1	7%	12%	27%	-2%	19%[57.1 µM]	u	u
Nc1ccc2nn(-c3cccc4ccccc34)nc2c1	12%[57.1 µM]	-3%	-3%	-15%	14%[57.1 µM]	u	23*
COC(=O)[C@@]1(Cc2ccc(F)cc2)[C@H]2c3cc(C(=O)N(C)C)n(Cc4ccccc4)c3C[C@H]2CN1C(=O)c1ccccc1	5%[57.1 µM]	-9%	2%	-7%	12%[57.1 µM]	-11%	x
O=C(CSc1nnc(-c2ccco2)c(-c2ccco2)n1)Nc1ccccc1	-13%	8.9µM*	-5%	u	5µM*	u	26*
O=C(CCCCCBr)N1CCC(CC2CC(c3ccc(Cl)cc3)=NO2)(C(=O)NCC2CCCCC2)CC1 (stereo not drawn)	3%	3%	-3%	-8%	4%	-1%	x
COc1ccc(-c2nn(-c3ccccc3)cc2/C=N/NC(=O)c2ccc(Br)o2)cc1	10%[57.1 µM]	25%	-8%	-7%	0%[57.1 µM]	25µM*	9.1*
Cc1cc2nc(-c3ccc[nH]c3=O)[nH]c2cc1C	726%[57.1 µM]	7%	-5%	-5%	195%	28µM*	36*
O=C(Nc1ccc(O)c(-c2nc3ccccc3o2)c1)C1(c2ccc(Cl)cc2)CCCC1	-7%	-16%	8%	-7%	1%	u	14*
CCOC(=O)c1c(-c2ccco2)csc1NC(=O)COC(=O)c1cnccn1	1%	x	6%	-9%	u	11µM*	u
Cc1cccc(NC(=O)CN2CCSc3ccccc32)c1	-1%	1%	9%	-10%	30%	-3%	x
CC(C)(C)c1ccc(OCC(=O)Nc2ccc(C(=O)Nc3ccccc3C(=O)O)cc2)cc1	-10%	3%	-6%	u	-25%	32µM*	23*
CC1CCCN(c2c([N+](=O)[O-])cc(C(=O)O)cc2[N+](=O)[O-])C1 (stereo not drawn)	-2%	-16%	-5%	-14%	7%	-3%	x
CCCCCCNC(=O)O[C@H]1C[C@@H]2C(=O)N(c3ccccc3)C(=O)[C@@H]2[C@@H]2CN(S(=O)(=O)c3ccc(C)cc3)C[C@]12O	x	x	-7%	x	x	x	x
O=C(O)C1=CC[C@@H](c2ccc(Cl)cc2)N(S(=O)(=O)c2ccc(Cl)cc2)[C@H]1c1ccc(Br)cc1	-1%	x	4%	-28%	7%	25µM*	18*
CCOc1ccccc1NC(=O)C(C)Sc1nc(-c2ccccc2)c(C#N)c(=O)[nH]1 (stereo not drawn)	-2%	x	2%	-2%	16%	-14%	x
CCOC(=O)C1=C(O)C(=O)N(c2ccccc2)C1c1cccc([N+](=O)[O-])c1 (stereo not drawn)	3%	-9%	2%	-13%	20%	3%	x
CC(=O)N1CCCc2cc(S(=O)(=O)N(C)CC(=O)Nc3ccc(F)cc3Cl)ccc21	2%[57.1 µM]	x	-10%	-4%	24%[57.1 µM]	-2%	x
